In the library only some 1.8% were active in any assay of this set; here they are far more common.
PTHR1 agonist: agonists of human PTHR1 parathyroid hormone receptor; Q03431; HEK293 GP2 PTHR1 cells, GloSensor cAMP luminescence, 1 h; Potency, µM (series often up to 115 µM), actives largely listed as activators; 410,000 tested, 0.075% active; AID 743266; also: nearly all actives have a fitted effect of over 55% in size
Target sequence (Q03431 whole entry, looked up): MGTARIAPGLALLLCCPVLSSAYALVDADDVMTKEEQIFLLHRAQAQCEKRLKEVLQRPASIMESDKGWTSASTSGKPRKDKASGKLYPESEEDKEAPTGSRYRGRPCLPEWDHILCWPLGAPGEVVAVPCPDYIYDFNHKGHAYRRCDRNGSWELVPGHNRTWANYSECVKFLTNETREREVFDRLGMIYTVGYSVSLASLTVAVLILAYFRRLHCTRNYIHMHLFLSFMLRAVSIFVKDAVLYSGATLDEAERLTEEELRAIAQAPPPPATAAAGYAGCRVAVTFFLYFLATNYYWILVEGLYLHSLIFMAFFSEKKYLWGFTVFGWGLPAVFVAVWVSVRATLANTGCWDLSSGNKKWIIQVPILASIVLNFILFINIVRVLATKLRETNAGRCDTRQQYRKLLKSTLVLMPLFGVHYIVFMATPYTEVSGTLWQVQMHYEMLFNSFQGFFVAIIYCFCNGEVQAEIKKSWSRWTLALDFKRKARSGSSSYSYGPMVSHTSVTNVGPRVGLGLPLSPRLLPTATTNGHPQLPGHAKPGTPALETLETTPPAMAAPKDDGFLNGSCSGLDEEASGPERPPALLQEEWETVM
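HEK-293-derived GP2 cells expressing PTHR1 and a GloSensor cAMP reporter, 3,000/well, plated overnight, given luciferin plus IBMX (each 0.5 mM as added) for 1 h at 37 °C, then compound for 1 h at 37 °C. Luminescence was read after 15 min at room temperature.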
GLP-1R agonist: agonists of human GLP-1 receptor; Potency, µM (top dose mostly 45.6 µM), most hits filed as activators; HEK293 GLP-1R CRE-luciferase, luminescence, 4-6 h; cells express a hypersensitive GLP-1R form; 380,000 tested, 0.007% active
GLP1R inv ag: inverse agonists of human GLP-1 receptor; Potency, µM (series often up to 38.3 µM), hits mostly inhibitors; 410,000 tested, 1.6% active; P43220; HEK293 GLP-1R CRE-luciferase, luminescence, 24 h; GLP-1R form is constitutively active; AID 624417; also: nearly all actives have a fitted effect of over 55% in size
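Constitutively active GLP-1R drives a cAMP-responsive luciferase in stably transfected HEK293 cells; test compounds are added after overnight (12 h) attachment and left 24 hr, and signal loss in luminescence marks inhibition.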
TSHR antag: blocks TSH signaling through the human TSH receptor. TSHR-expressing cells, TSH-stimulated cAMP HTRF, 2 h; stronger effect = lower value. activity change, negative = inhibition, % at 11.5 µM. 330,000 tested, 0.2% active. AID 504810;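 active = activity change below a set negative limit, meaning inhibition stronger than a set level, cut at about -70% in these data; inconclusive = activity change between two set negative limits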
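Freshly harvested TSHR cells receive pin-tooled compound, then EC80 TSH at 4nM final. After 2 hours at 37 deg C, antibody in lysis buffer and cAMP-d2 are added; 30 minutes at ambient temperature precede the HTRF read.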
GLP1R cytotox: cytotoxicity counter-screen for GLP-1 receptor inverse agonists. HEK293 cAMP-luciferase reporter cells, luminescence, 24 h. Potency, µM (top dose mostly 38.3 µM), actives largely listed as inhibitors. 410,000 tested, 0.13% active. AID 624418;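 also: loss of luciferase light is scored as toxicity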
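Compound-treated cells are incubated 24 hr at 37 deg C under 5% CO2 after a 12 hour attachment period, then luciferase detection reagent is added and luminescence is measured following 12 min at room temperature; lowered signal indicates toxicity.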
Hits are given with their value; 0 = inactive; ? = inconclusive; - = not tested or not shown; [ ] = another dose, or the depositor's remark. Unless noted, calls follow the shape of the dose curve; as a rule, active = well fitted curve in the direction sought with a large enough effect; inconclusive = small, poorly fitted or top-dose-only effect, or another doubt; inactive = no such curve, though single readings can be large; an effect the other way counts as inactive or inconclusive.

SMILES	PTHR1 agonist	GLP-1R agonist	GLP1R inv ag	TSHR antag	GLP1R cytotox
COc1cc(CNc2ccc(CNc3ncn[nH]3)cc2)ccc1OCc1ccccc1	0	0	2µM	0	0
Fc1cccc(NCc2cccn2-c2nnc(N3CCOCC3)s2)c1	0	0	0	-	0
O=C(Nc1ccccc1Cc1ccccc1)c1oc2ccccc2c1COc1ccccc1	0	0	4.5µM	0	0
COc1cccc(N2CCN(C(=O)C3Cc4ccccc4N3C(C)=O)CC2)c1 (centres undefined)	0	-	0	-	0
Cc1ccc(NC(=O)C2C(c3ccccc3)C2(Cl)Cl)c(C)c1 (centres undefined)	0	0	11µM	0	0
CCN(CC)CCNc1cccc2sc3ccccc3c(=O)c12	0	0	0	-	0
Cc1ccc2oc(=O)n(CCNC(=O)Nc3ccccc3Cl)c2c1	0	-	0	-	0
CCCCCCCCCCCCCCCCCCOP(=O)([O-])OC1CC[N+](C)(C)CC1	-	0	-	-	-
Cc1ccc(S(=O)(=O)c2cn(CC(=O)Nc3ccccc3C)c3cc4c(cc3c2=O)OCO4)cc1	0	0	0	-	0
OCc1ccnc2c(O)cccc12	0	0	8.9µM	0	?
O=c1cc2c(nn1Cc1ccc(Cl)cc1Cl)-c1ccccc1CC2	0	0	?	0	0
Cc1ccc(S(=O)(=O)N2C[C@H]3N(C(=O)OC(C)C)N(C(=O)OC(C)C)C[C@H](OC(=O)NCC4CCCCC4)[C@@]3(O)C2)cc1	0	0	4.5µM	-	?
Cc1ccc(C(=O)NCCSc2c(C)[nH]c3ccccc23)cc1[N+](=O)[O-]	0	0	10µM	0	0
CCOc1ccc(-c2cc(C(=O)N3CCN(c4ccccn4)CC3)c3ccccc3n2)cc1	0	0	0	0	0
CCCCCCSc1nnc(-c2cnn(-c3ccccc3)c2-n2cccc2)n1C	0	0	4.5µM	0	?
COc1cc(C(=O)NCC(C)(C)CNC(=O)c2cc(OC)c(OC)c(OC)c2)cc(OC)c1OC	0	0	0	0	0
CC1(C)Cc2c(cnn2-c2ccccc2)C(=O)/C1=N\NC(=O)c1ccccc1O	0	0	11µM	0	0
O=C(Nc1ccc(Br)c(C(F)(F)F)c1)c1ccc(C(F)(F)F)cc1	0	0	?	?	0
CNC(=S)N/N=C(\C)c1ccc(C)c(C)c1	0	0	3.5µM	0	?
CCc1ccc2oc(C(=O)Nc3c(C)n(C)n(-c4ccccc4)c3=O)cc(=O)c2c1	0	-	0	-	0
CCN(CC)c1ccc(S(=O)(=O)Nc2cc(Cl)ccc2Cl)cc1NC(=S)NC(=O)C1CCCC1	0	0	5µM	0	0
CC(Oc1ccc(Cl)cc1Cl)C(=O)NC(=S)N1CCc2ccccc21 (centres undefined)	0	0	10µM	0	?
CC1(C)C2CCC1(C)C(NC(=O)/C=C/c1ccccc1)C2 (centres undefined)	0	0	7.08µM	0	0
COc1cccc(C(=O)NC2CC3CCCC(C2)N3CC(=O)Nc2ccccc2C(F)(F)F)c1 (centres undefined)	0	0	2.2µM	0	0
CCOC(=O)C1CCN(S(=O)(=O)c2ccc(N3CCCCS3(=O)=O)cc2)CC1	0	-	0	-	0
SMILES	PTHR1 agonist	GLP-1R agonist	GLP1R inv ag	TSHR antag	GLP1R cytotox
O=C1CSC(=S)N1Cc1cccnc1	0	0	2.8µM	0	?
CCOC(=O)N1CCN(C(=O)C[C@@H]2C[C@@]3(C(=O)OCC)CCCC=C3N(Cc3ccc(Cl)cc3Cl)C2=O)CC1	0	0	?	-	0
COc1ccccc1NS(=O)(=O)c1cc(C(=O)N2CCN(C/C=C/c3ccccc3)CC2)ccc1C	0	0	10µM	0	0
CCOC(=O)C1=C(CN2CCN(c3cc(C)ccc3C)CC2)NC(=O)NC1c1ccccc1 (centres undefined)	0	0	8.91µM	-	0
COC(=O)c1sccc1S(=O)(=O)N(CC(=O)Nc1ccccc1F)c1ccccc1	0	-	0	-	0
Cc1nn2c(NC(C)C)c3c(nc2c1-c1ccccc1)CCC3	0	0	10µM	0	0
O=C(NCc1ccccc1)c1ccc(C2SCC(=O)N2Cc2ccccc2)cc1 (centres undefined)	0	0	10µM	0	0
CO[C@H]1C[C@@H]2CC[C@@H](C)[C@@](O)(O2)C(=O)C(=O)N2CCCC[C@H]2C(=O)O[C@H]([C@H](C)C[C@@H]2CC[C@@H](OCCO)[C@H](OC)C2)CC(=O)[C@H](C)/C=C(\C)[C@@H](O)[C@@H](OC)C(=O)[C@H](C)C[C@H](C)/C=C/C=C/C=C/1C	-	0	-	-	-
COCCCNc1nc2c(-c3cccc(Br)c3)nnn2c2ccccc12	0	0	0	-	0
